# Measured values reported in PubChem BioAssay (EPA / NIEHS).
# Results filed as inconclusive are left out. Activity calls are given as the source filed them. How the source made its calls: active means hit-call score of the fitted dose curve at least 0.9, where 1 is the maximum; inconclusive means response in the unintended direction; inactive means score below 0.9.
# Legend:
# [1] = biological target: Estrogen receptor (Homo sapiens) (UniProt P03372); assay: OT_ER_ERaERa_0480: Odyssey Thera (OT) 8-hour HEK293T Protein-Complementation Assay for Estrogen Receptor-alpha/-alpha Homodimer (AID 2283351);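 further: rise in fluorescence from reassembled reporter fragments on ERα LBD homodimer in nucleus or whole cell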
# Estrogen receptor (Homo sapiens), sequence (P03372 whole entry, looked up, the tested form may be a part): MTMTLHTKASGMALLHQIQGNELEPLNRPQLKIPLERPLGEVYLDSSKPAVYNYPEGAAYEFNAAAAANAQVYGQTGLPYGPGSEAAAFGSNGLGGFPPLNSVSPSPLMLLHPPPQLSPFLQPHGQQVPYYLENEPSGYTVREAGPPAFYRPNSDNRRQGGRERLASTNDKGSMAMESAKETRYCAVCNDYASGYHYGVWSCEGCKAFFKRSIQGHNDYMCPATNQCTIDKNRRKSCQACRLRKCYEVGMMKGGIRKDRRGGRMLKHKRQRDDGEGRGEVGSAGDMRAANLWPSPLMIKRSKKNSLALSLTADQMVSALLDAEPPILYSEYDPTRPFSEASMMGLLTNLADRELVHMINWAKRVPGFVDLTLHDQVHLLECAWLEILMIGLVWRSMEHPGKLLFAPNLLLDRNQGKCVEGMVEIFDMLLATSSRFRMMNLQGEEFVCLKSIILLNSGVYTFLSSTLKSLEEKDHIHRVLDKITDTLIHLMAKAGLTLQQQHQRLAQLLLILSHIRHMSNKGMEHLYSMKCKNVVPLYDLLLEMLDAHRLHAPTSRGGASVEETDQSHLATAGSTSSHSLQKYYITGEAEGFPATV
# How it was run: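 HEK293T cells stably expressing a PCA pair of ER alpha LBD (residues 310-547) were dosed for 8 hours. The gain in fluorescence intensity, nuclear for agonists and whole-cell for antagonists, was measured by laser scanning cytometry against DMSO vehicle.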
# [2] = biological target: T1, Estrogen receptor (Homo sapiens) + Estrogen receptor beta (Homo sapiens) (UniProt P03372+Q92731); assay: OT_ER_ERaERb_0480: Odyssey Thera (OT) 8-hour HEK293T Protein-Complementation Assay for Estrogen Receptor-alpha/-beta Heterodimer (AID 2283352)
# T1 sequence (P03372 whole entry, looked up, the tested form may be a part): as above
# T1 sequence (Q92731 whole entry, looked up, the tested form may be a part): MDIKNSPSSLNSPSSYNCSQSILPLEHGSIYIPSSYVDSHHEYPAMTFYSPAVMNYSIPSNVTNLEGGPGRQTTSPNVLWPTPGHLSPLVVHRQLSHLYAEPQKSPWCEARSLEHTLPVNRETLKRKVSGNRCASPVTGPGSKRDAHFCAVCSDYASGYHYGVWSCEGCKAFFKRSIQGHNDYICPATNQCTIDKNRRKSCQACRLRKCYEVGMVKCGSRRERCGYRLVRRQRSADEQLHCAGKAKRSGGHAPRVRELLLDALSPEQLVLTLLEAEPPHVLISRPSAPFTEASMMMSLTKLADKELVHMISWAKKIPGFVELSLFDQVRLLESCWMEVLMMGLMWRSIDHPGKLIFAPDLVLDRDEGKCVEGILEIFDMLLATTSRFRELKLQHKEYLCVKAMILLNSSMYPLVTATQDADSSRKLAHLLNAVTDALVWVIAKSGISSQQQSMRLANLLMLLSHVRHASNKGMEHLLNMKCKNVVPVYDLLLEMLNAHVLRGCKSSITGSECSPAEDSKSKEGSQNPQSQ
# How it was run: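 HEK293T cells expressing ER-alpha/ER-beta LBD fusions to complementary reporter fragments were dosed with compound for 8 hours. Heterodimer formation was read as increased nuclear (agonist) or nuclear plus cytoplasmic (antagonist) mean fluorescence intensity versus DMSO vehicle.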
# [3] = biological target: T1, Estrogen receptor (Homo sapiens) + Estrogen receptor beta (Homo sapiens); assay: OT_ER_ERaERb_1440: Odyssey Thera (OT) 24-hour HEK293T Protein-Complementation Assay for Estrogen Receptor-alpha/-beta Homodimer (AID 2283356);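 further: heteromer of ER alpha and ER beta binding domains; hits raise reporter fluorescence and both agonists and antagonists give an increase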
# How it was run: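 HEK293T cells stably expressing a PCA pair of ERα LBD (aa 310-547) and ERβ LBD (aa 263-489) were dosed for 24 h. Fluorescence intensity increase versus DMSO vehicle was fitted as gain-of-signal.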
# [4] = biological target: Nuclear receptor subfamily 1 group I member 2 (Homo sapiens) (UniProt O75469); assay: NVS_NR_hPXR: NovaScreen (NVS) Nuclear Receptor Binding Assay for human Pregnane X Receptor (PXR) (AID 2283365);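 further: a drop in FRET signal versus DMSO baseline means the compound binds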
# Nuclear receptor subfamily 1 group I member 2 (Homo sapiens), sequence (O75469 whole entry, looked up): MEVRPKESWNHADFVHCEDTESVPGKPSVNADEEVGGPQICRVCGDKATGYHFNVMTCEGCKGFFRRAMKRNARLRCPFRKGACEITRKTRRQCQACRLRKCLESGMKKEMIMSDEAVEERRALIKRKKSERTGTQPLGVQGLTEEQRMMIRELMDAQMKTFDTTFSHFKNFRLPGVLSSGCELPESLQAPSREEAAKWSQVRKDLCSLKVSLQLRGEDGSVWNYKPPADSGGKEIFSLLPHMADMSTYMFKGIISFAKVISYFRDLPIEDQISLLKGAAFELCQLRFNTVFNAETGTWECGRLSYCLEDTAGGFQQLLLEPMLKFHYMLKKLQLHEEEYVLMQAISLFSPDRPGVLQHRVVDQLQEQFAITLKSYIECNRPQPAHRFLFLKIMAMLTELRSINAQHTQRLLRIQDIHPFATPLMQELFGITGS
# How it was run: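 Cell-free binding assay with extracted human PXR protein, read by TR-FRET 2 h after dosing; loss of signal relative to DMSO baseline indicates binding. Primary screen at 25 uM in duplicate, actives retested in concentration series.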
# [5] = biological target: Androgen Receptor/SRC-1 Co-activator, AR (gene 367) (UniProt P10275); assay: OT_AR_ARSRC1_0960: Odyssey Thera (OT) 16-hour HEK293T Protein-Complementation Assay for Androgen Receptor/SRC-1 Co-activator (AID 2283353);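 further: actives raise the signal above DMSO so potency reflects increased AR and SRC-1 complex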
# How it was run: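 Endpoint is gain-of-signal N/C fluorescence ratio in the 488 nm channel versus DMSO, from at least 400 cells per image, measured 16 h post-dosing. Cells: HEK293T stably carrying split-Venus AR/SRC-1 complementation constructs.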
# [6] = biological target: Androgen Receptor/SRC-1 Co-activator, AR (gene 367) (UniProt P10275); assay: OT_AR_ARSRC1_0480: Odyssey Thera (OT) 8-hour HEK293T Protein-Complementation Assay for Androgen Receptor/SRC-1 Co-activator (AID 2283354);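 further: hits raise the complementation signal above DMSO so AC50 marks enhancers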
# How it was run: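 After 8 h dosing, stably expressing HEK293T cells with split-Venus AR/SRC-1 fusions were imaged (488, 635nm). The 488nm N/C ratio per image gave the endpoint, analysed in the positive direction against DMSO.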
# [7] = biological target: Estrogen receptor beta (Homo sapiens) (UniProt Q92731); assay: OT_ER_ERbERb_0480: Odyssey Thera (OT) 8-hour HEK293T Protein-Complementation Assay for Estrogen Receptor-beta/-beta Homodimer (AID 2283357);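 further: active means signal gain over DMSO baseline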
# Estrogen receptor beta (Homo sapiens), sequence (Q92731 whole entry, looked up, the tested form may be a part): as the sequence (Q92731 whole entry, looked up, the tested form may be a part) above
# How it was run: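 Fluorescence gain from complemented reporter fragments on ER-beta LBD homodimer in HEK293T was quantified against DMSO controls after 8 h treatment, fixation in 4% formaldehyde and Draq5 staining.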
# [8] = biological target: Retinoic acid receptor alpha (Homo sapiens) (UniProt P10276); assay: NVS_NR_hRARa_Agonist: NovaScreen (NVS) Nuclear Receptor Binding Assay for human Retinoic Acid Alpha Receptor Agonism (RAR) (AID 2283361)
# Retinoic acid receptor alpha (Homo sapiens), sequence (P10276 whole entry, looked up): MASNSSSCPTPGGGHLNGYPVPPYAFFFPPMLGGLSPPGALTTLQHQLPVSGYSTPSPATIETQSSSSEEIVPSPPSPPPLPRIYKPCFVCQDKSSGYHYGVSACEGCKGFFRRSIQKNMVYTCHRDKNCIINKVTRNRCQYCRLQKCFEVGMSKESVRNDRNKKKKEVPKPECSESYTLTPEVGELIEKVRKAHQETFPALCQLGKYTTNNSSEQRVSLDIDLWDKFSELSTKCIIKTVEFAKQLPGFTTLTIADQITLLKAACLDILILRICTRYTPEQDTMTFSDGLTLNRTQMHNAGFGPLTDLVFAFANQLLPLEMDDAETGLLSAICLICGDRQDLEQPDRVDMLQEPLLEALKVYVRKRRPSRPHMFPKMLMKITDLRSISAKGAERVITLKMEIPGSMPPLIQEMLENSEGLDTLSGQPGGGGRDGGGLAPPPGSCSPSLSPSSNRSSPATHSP
# How it was run: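 Compounds screened at 25 uM, duplicate, then in concentration series if active. Detection: TR-FRET gain of signal versus DMSO after 2 h with cell-free extracted RARα.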
# [9] = biological target: human Thyroid Receptor Alpha (TRa), THRA (gene 7067) (UniProt P10827); assay: NVS_NR_hTRa_Antagonist: NovaScreen (NVS) Nuclear Receptor Binding Assay for human Thyroid Receptor Alpha Antagonism (TRa) (AID 2283362);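 further: activity is loss of signal relative to DMSO baseline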
# human Thyroid Receptor Alpha (TRa), THRA (gene 7067), sequence (P10827 whole entry, looked up): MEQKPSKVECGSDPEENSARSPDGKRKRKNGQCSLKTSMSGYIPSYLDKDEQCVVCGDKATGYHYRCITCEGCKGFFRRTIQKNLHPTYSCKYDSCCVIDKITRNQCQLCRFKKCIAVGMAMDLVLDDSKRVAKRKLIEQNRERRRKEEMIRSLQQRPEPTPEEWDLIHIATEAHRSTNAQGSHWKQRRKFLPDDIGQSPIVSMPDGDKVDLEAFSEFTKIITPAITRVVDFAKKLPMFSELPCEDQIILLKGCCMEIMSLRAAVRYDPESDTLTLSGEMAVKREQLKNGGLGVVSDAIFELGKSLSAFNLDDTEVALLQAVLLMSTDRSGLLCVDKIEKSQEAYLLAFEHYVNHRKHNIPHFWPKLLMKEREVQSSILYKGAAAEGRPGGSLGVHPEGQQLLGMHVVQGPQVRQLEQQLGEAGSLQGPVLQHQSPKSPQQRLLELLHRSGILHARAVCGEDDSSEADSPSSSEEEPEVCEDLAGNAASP
# How it was run: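 Cell-free binding assay on extracted receptor protein, read 1 h after chemical dosing by AlphaLISA chemiluminescence; loss of signal relative to DMSO baseline marks antagonism. Primary screen ran in duplicate at 25 uM, with concentration series for actives.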
# [10] = biological target: Retinoic acid receptor alpha (Homo sapiens) (UniProt P10276); assay: NVS_NR_hRAR_Antagonist: NovaScreen (NVS) Nuclear Receptor Binding Assay for human Retinoic Acid Alpha Receptor Antagonism (RAR) (AID 2283358)
# How it was run: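 Chemicals were first tested in duplicate at 25 uM, then actives in concentration series, in a cell-free TR-FRET antagonist binding format. Measurements were taken 2 hours after dosing and loss of signal was evaluated against DMSO controls.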
# [11] = biological target: human Dopamine Transporter (DAT), SLC6A3 (gene 6531) (UniProt Q01959); assay: NVS_TR_hDAT: NovaScreen (NVS) Transporter Assay for human Dopamine Transporter (DAT) (AID 2283374);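 further: activity means loss of bound radioligand signal relative to DMSO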
# human Dopamine Transporter (DAT), SLC6A3 (gene 6531), sequence (Q01959 whole entry, looked up): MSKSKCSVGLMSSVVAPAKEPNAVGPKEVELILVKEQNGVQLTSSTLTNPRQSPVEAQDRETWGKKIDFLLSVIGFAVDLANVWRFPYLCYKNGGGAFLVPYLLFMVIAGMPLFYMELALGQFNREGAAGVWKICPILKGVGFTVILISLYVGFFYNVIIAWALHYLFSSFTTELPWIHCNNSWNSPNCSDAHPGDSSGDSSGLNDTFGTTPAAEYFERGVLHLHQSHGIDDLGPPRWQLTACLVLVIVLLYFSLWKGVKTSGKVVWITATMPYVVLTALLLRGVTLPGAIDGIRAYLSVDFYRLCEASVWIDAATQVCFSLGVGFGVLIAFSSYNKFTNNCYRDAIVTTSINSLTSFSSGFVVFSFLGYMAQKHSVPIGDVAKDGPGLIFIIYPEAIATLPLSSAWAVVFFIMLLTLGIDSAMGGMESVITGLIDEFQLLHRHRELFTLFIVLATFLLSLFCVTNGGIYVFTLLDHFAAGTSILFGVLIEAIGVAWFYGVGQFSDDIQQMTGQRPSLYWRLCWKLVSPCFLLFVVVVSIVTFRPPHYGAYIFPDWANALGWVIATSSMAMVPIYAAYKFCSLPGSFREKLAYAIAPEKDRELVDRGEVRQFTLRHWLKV
# How it was run: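 Extracted human SLC6A3 protein incubated 1 h with radioligand and test chemical; bound fraction separated on filters and counted. Single 25 uM duplicate screen preceded concentration-response follow-up; positive and negative controls on every plate.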
# PGR (gene 5241) = PGR (gene 5241) (UniProt P06401); assay: NVS_NR_hPR: NovaScreen (NVS) Nuclear Receptor Binding Assay for human Progestron Receptor (PR) (AID 2283360);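 further: active means loss of bound radioligand signal versus DMSO baseline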
# PGR (gene 5241), sequence (P06401 whole entry, looked up): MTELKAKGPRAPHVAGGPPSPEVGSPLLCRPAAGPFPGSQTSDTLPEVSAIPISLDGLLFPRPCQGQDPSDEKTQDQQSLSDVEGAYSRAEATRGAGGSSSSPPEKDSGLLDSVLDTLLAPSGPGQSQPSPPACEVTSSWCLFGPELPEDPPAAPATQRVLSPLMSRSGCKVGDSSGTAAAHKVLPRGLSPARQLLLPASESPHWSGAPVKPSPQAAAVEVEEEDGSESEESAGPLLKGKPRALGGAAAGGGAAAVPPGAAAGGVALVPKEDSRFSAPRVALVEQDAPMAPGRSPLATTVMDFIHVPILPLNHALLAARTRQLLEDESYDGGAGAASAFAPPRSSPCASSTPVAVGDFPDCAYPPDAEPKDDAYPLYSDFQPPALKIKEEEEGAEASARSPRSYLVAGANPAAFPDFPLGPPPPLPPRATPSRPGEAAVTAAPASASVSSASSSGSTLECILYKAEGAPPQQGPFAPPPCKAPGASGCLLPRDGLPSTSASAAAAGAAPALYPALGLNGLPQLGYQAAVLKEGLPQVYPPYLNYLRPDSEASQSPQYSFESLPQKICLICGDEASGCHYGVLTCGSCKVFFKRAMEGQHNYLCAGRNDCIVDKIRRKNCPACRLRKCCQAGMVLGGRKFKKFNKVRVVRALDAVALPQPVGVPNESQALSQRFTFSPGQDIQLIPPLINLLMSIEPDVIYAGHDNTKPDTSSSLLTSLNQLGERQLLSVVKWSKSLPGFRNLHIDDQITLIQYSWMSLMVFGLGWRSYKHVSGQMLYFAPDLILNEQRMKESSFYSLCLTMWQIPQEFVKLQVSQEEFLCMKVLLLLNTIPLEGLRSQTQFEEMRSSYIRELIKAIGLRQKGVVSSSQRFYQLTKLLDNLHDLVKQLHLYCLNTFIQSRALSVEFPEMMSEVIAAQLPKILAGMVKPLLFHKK
# How it was run: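 Competitive displacement of a labelled radioligand from T47D-derived receptor protein is measured in a cell-free format. Initial testing uses 25 uM in duplicate, with positive and negative controls on every plate.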
# [12] = biological target: Glucocorticoid receptor (Homo sapiens) (UniProt P04150); assay: NVS_NR_hGR: NovaScreen (NVS) Nuclear Receptor Binding Assay for human Glucocorticoid Receptor (GR) (AID 2283363);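 further: activity is loss of specific radioligand binding signal relative to DMSO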
# Glucocorticoid receptor (Homo sapiens), sequence (P04150 whole entry, looked up): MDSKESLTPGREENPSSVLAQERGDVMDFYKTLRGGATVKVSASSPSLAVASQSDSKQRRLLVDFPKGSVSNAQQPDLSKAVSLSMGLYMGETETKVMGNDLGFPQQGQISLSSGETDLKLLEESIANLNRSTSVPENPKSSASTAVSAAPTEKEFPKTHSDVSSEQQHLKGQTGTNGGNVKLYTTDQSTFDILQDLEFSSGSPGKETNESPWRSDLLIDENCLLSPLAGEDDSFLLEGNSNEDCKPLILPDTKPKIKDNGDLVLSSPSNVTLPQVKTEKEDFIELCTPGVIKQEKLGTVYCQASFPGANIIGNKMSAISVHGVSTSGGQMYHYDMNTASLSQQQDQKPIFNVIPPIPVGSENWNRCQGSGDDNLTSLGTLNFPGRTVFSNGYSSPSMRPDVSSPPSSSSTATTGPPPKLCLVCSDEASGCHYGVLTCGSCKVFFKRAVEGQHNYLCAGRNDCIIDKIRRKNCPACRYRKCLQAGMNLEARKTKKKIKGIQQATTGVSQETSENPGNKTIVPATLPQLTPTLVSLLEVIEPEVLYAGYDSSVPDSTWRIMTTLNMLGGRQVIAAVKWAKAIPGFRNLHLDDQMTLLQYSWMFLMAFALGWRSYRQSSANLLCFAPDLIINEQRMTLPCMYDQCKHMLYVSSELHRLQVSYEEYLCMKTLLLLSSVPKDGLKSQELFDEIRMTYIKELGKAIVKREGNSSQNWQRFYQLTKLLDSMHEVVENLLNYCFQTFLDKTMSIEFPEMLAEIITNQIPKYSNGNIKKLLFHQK
# How it was run: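 Single-readout cell-free binding: radioligand plus extracted receptor, 16-hour dosing, filter radiodetection; 25 uM duplicate primary, concentration series secondary.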
# [13] = biological target: human Norepinephrine Transporter (NET), SLC6A2 (gene 6530) (UniProt P23975); assay: NVS_TR_hNET: NovaScreen (NVS) Transporter Assay for human Norepinephrine Transporter (NET) (AID 2283377);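 further: cell-free membrane protein extracted from CHO cells expressing human NET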;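 on AC50: displacement of radioligand from human NET seen as loss of scintillation signal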
# How it was run: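 In this cell-free binding screen, chemicals at 25 uM (duplicate) compete with a radioligand for CHO-derived human NET over 1 hour, with filter-based radiodetection.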
# [14] = system: guinea pig Dopamine Transporter (DAT), gene 100714898; assay: NVS_TR_gDAT: NovaScreen (NVS) Transporter Assay for guinea pig Dopamine Transporter (DAT) (AID 2283369);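 further: active compounds lower bound radioligand signal relative to DMSO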
# How it was run: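 Guinea pig striatal membranes; radioligand displacement measured by filter-based scintillation counting 2 h after dosing. Initial duplicate screen at 25 uM, then concentration-response up to 50 uM for hits; loss of signal versus DMSO baseline.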
smiles,measurement,setting,value
COC(=O)c1ccccc1C,outcome,[1],inactive
same,outcome,[2],inactive
same,outcome,[3],inactive
same,outcome,[4],inactive
CCc1cccc(C)c1N,outcome,[1],inactive
same,outcome,[5],inactive
same,outcome,[6],inactive
same,outcome,[4],inactive
CN(C)c1ccc2nc3ccc(=[N+](C)C)cc-3sc2c1,AC50,[1],50 µM (active)
same,AC50,[2],76.6 µM (active)
same,AC50,[3],12 µM (active)
same,AC50,[7],70.8 µM (active)
same,AC50,[8],32.7 µM (active)
same,AC50,[9],7.57 µM (active)
CCCCCCCCCCCC(=O)N(C)CC(=O)O,outcome,[1],inactive
same,outcome,[3],inactive
same,outcome,[7],inactive
CCOC(=O)c1ccc(C)cc1,outcome,[1],inactive
same,outcome,[2],inactive
same,outcome,[3],inactive
same,outcome,[4],inactive
CC1=CCC2CC1C2(C)C (stereo not given),outcome,[1],inactive
same,outcome,[2],inactive
same,outcome,[3],inactive
same,outcome,[7],inactive
CCCCCCCCCCCCCCCCCCOS(=O)(=O)O,outcome,[1],inactive
same,outcome,[2],inactive
same,AC50,[3],23.7 µM (active)
same,outcome,[7],inactive
same,outcome,[10],inactive
same,AC50,[4],5.5 µM (active)
CCCCCCCO,outcome,[1],inactive
same,outcome,[2],inactive
same,outcome,[3],inactive
same,outcome,[7],inactive
same,AC50,[11],13.2 µM (active)
CC(C)(C)C1CCC(=O)CC1,outcome,[1],inactive
same,outcome,[2],inactive
same,outcome,[3],inactive
same,outcome,[7],inactive
same,outcome,[4],inactive
CC(C)c1cc(C(C)C)cc(C(C)C)c1,outcome,[1],inactive
same,outcome,[2],inactive
same,outcome,[3],inactive
same,outcome,[7],inactive
same,outcome,[4],inactive
CC/C=C\C/C=C\C/C=C\CCCCCCCC(=O)OC,outcome,PGR (gene 5241),inactive
same,AC50,[12],8.39 µM (active)
same,AC50,[13],11.1 µM (active)
CC(C)CCCCCOC(=O)CS,outcome,PGR (gene 5241),inactive
CC(C)(C)NC(=O)[C@H]1CC[C@H]2[C@@H]3CC[C@H]4NC(=O)C=C[C@]4(C)[C@H]3CC[C@]12C,outcome,[1],inactive
same,outcome,[4],inactive
CC(C)C(=O)OCCOc1ccccc1,AC50,[11],19.6 µM (active)
CC(C=O)c1ccccc1 (stereo not given),outcome,[13],inactive
CCc1occc(=O)c1O,outcome,[1],inactive
same,outcome,[4],inactive
O=S(=O)(O)c1ccc(N=Nc2c(O)ccc3ccccc23)cc1,outcome,[1],inactive
same,outcome,[3],inactive
same,AC50,[8],31.9 µM (active)
same,AC50,[9],17.1 µM (active)
same,AC50,[12],17.2 µM (active)
CCCCCCCCCCCCCc1ccccc1,outcome,[14],inactive
N#Cc1ccc(C2CCCc3cncn32)cc1 (stereo not given),outcome,[1],inactive
same,outcome,[4],inactive
Cc1cc(=O)[nH]c(=O)[nH]1,outcome,PGR (gene 5241),inactive
O=C(O)c1cc(O)c2ccccc2c1O,outcome,[1],inactive
same,outcome,[8],inactive
same,AC50,[9],18.4 µM (active)
same,AC50,[12],9.52 µM (active)
same,AC50,[4],5.21 µM (active)
